# Screening results deposited in PubChem by several laboratories.
# Hits are enriched below; roughly 1.3% of the tested compounds scored in any of these assays.
# Gli-Sufu block: Gli-Sufu pathway antagonists, primary screen, luciferase luminescence, Sufu-KO-LIGHT cells, uHTS; Sufu-KO-LIGHT fibroblasts, Gli luciferase reporter luminescence; inhibition, % at 5 µM; 340,000 tested, 0.74% active; AID 588413, 2011;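 active means inhibition above about 55%, limit read from the data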;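 further: 0% = DMSO-treated cells and 100% = wells with medium but no cells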
# NR2F2 inh: NR2F2 transcriptional activity inhibitors, primary screen, cell-based, luciferase reporter, HEK293T, luminescence; COUP transcription factor 2 (Homo sapiens), P24468; HEK293T NGFI-A luciferase reporter; inhibition, % at 8.6 µM; 370,000 tested, 0.7% active; AID 686940, 2013;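 active means inhibition above a per-plate cutoff, mean inhibition of test wells between control levels plus 3 SD, cut at about 38% in these data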;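 further: cells cotransfected with COUP-TFII expression vector driving the NGFI-A reporter; 0% = median of COUP-TF2 test wells and 100% = reporter-only cells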
# NCOA3 inh: SRC3 coactivator transcriptional activity inhibitors, primary screen, cell-based, luminescence; Nuclear receptor coactivator 3 (Homo sapiens), Q9Y6Q9; AID 588352, 2011; 360,000 tested, 0.17% active; HEK293 GAL4-SRC3 luciferase reporter; inhibition, % at 3.6 µM;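 active means inhibition above a per-campaign cutoff, the mean of all compounds plus 3 SD, cut at about 60% in these data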;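 further: 0% = DMSO-treated cells and 100% = gossypol-treated cells at 36 µM; higher means less SRC3-driven luciferase light from the GAL4 reporter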
# NCOA1 inh: SRC1 coactivator transcriptional activity inhibitors, primary screen, cell-based, luminescence; inhibition, % at 3.6 µM; 360,000 tested, 0.12% active; Nuclear receptor coactivator 1 (Homo sapiens), Q15788; HEK293 GAL4-SRC1 luciferase reporter;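 active means inhibition above the campaign mean plus 3 SD, with each screening campaign given its own cutoff, cut at about 60% in these data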;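 further: 0% = DMSO treated cells and 100% = gossypol at 36 µM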
# SRC2 inh: inhibition of GAL4-SRC2 driven luciferase reporter, primary screen, SRC2 inhibitor project, cell-based, luminescence | AID 651957, 2012 | Nuclear receptor coactivator 2 (Homo sapiens), Q15596 | HEK293 GAL4-SRC2 luciferase reporter | inhibition, % at 9 µM | 370,000 tested, 0.17% active;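 active means inhibition above the mean inhibition of all tested compounds plus 3 SD, set per campaign, cut at about 52% in these data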;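 further: 0% = DMSO treated cells and 100% = cells given Gossypol at 36 µM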
# NR5A2 inv ag: LRH-1 (NR5A2) inverse agonists, primary screen, cell-based, luminescence, HEK293T, StAR-luciferase reporter. Nuclear receptor subfamily 5 group A member 2 (Homo sapiens), O00482. LRH-1 transfected, 24 h. inhibition, % at 3.6 µM. 360,000 tested, 0.13% active. AID 602396, 2012;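 active means inhibition above the mean inhibition of all tested compounds plus 3 SD, cut at about 73% in these data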;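 further: 0% = DMSO wells and 100% = reporter-only cells lacking LRH-1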
# * hit, by the source's call; . = no result given; ! = not confirmed by another sample.
SMILES,Gli-Sufu block,NR2F2 inh,NCOA3 inh,NCOA1 inh,SRC2 inh,NR5A2 inv ag
CC1(Cc2ccc(Cl)cc2)C(=O)Nc2ccc(-c3cccnc3)cc21 (stereo not drawn),.,35,57,59,50,19
COc1ccc(-c2nnc(SCC(=O)Nc3ccc4cn[nH]c4c3)n2Cc2ccco2)cc1,.,5,.,.,-3,.
CCCCN1CCS(=O)(=O)N(Cc2cn(Cc3ccccc3Br)nn2)C(C(=O)OC)C1 (stereo not drawn),.,-9,.,.,-15,.
O=C1[C@@H]2Cc3c([nH]c4ccccc34)C(c3ccc([N+](=O)[O-])cc3)N2C(=O)CN1C1CC1 (stereo partly drawn),34,26,69*,75*,-8,51
CCCCC(CC)CN=C(N)NC(N)=NCCCCCCN=C(N)NC(N)=NCC(CC)CCCC (stereo not drawn),67*,.,10,-21,.,66
CCN(C(=O)[C@@H](C)[C@@H](O)c1ccc2ccccc2c1)c1ccccc1,.,-9,.,.,-2,.
COc1cccc(-c2nc(-c3ccccn3)no2)c1,-14,34,.,.,58*,.
Cc1ccc(-c2nc(NCCN(C)C)c3ccccc3n2)cc1,22,-13,-62,-37,-57,-23
Cc1cc(C(=O)N2CCN(c3ccccn3)CC2)no1,3,1,89*,11,2,1
Cc1[nH]c(=O)c(C(=O)/C=C/c2ccccc2F)c2c1CCCC2,3,27,87*,62*,61*,65
OC1(c2cccc(C(F)(F)F)c2)CCN(c2ncnc3c2[nH]c2ccc(F)cc23)CC1,-20,47*,9,14,15,17
Nc1ccc(C(=O)Nc2cccc3ncccc23)cc1,-7,-17,-18,-4,4,-6
COc1ccc(C(C(=O)N(C)C2CCCC2)N(Cc2ccc(F)cc2)C(=O)c2cc(C)[nH]n2)cc1OC (stereo not drawn),.,-18,.,.,3,.
CC(=O)[C@]1(O)Cc2c(O)c3c(c(O)c2[C@@H](O[C@H]2C[C@H](N)[C@H](O)[C@H](C)O2)C1)C(=O)c1ccccc1C3=O,81*,.,.,.,.,.
CN1C(=O)C[C@@](C#N)(C(=O)NCC(F)(F)F)[C@H]1c1ccccc1,.,-1,.,.,1,.
COC(=O)C1CN(Cc2cn(Cc3ccc(Cl)cc3)nn2)CCS(=O)(=O)N1Cc1ccc(F)cc1 (stereo not drawn),.,13,.,.,10,.
O=C(Nc1cnn(Cc2ccc(Cl)cc2)c1)c1ccc([N+](=O)[O-])cc1,9,3,-3,1,20,36
O=C(CCl)N1N=C(c2cccs2)CC1c1ccco1 (stereo not drawn),1,11,41,35,60*,-2
O=C(c1ccccc1)N1CCN(C(=O)N2CCOCC2)CC1,3,6,10,4,19,-4
OCC1OC(n2ccc3c2ncn2ncnc32)C(O)C1O (stereo not drawn),.,15,53,62*,37,65
COc1ccc(C(C(=O)NC2CCCCC2)N(C(=O)CCl)c2cccc(Cl)c2)cc1 (stereo not drawn),.,-8,69*,17,16,16
O=C(N[C@H]1C/C=C\C[C@H](CC(=O)N(CCO)Cc2ccccc2)C(=O)N[C@@H](c2ccccc2)COC1=O)OCC1c2ccccc2-c2ccccc21,66*,.,3,1,.,8
COCCCNC(=O)C[C@H]1C[C@@]2(C(=O)OC)C(=C[C@H](C(C)C)O[C@@H]2C2CC2)N(Cc2ccc3c(c2)OCO3)C1=O,.,1,.,.,33,.
CC(O)[C@H]1CN=C(N)N1CCCCC1CCCCC1 (stereo partly drawn),7,-15,-5,0,-10,-11
COc1cccc(C(=O)Nc2ccc3c(cc2=O)[C@@H](NC(C)=O)CCc2cc(OC)c(OC)c(OC)c2-3)c1,5,.,15,-6,.,25
SMILES,Gli-Sufu block,NR2F2 inh,NCOA3 inh,NCOA1 inh,SRC2 inh,NR5A2 inv ag
C=C1C(=O)C23CCC4C(C)(C(=O)OC)CCCC4(C)C2CCC1(O)C3 (stereo not drawn),44,78*,10,36,68*,42
Cc1ccc(S(=O)(=O)Nc2cccc3ncccc23)s1,85*,.,-47,-132,.,25
C=C(C(=O)c1ccccc1)C(C)CC(=O)c1ccccc1 (stereo not drawn),-9,-10,32,1,36,-3
O=C(O)COc1ccc(-c2nccc(-c3ccccn3)n2)cc1,18,41*,10,10,67*,10
O=C(O)CCSc1nc2ccccc2s1,15,35,16,19,78*,-4
C[C@H](O)[C@@H]1CN2CCc3c([nH]c4c(-c5ccccc5)cccc34)[C@@H]2C[C@@H]1N(C)C(=S)Nc1ccc(C#N)cc1,.,-22,.,.,-22,.
CN1C(=O)C[C@@](C#N)(C(=O)N2CCOCC2)[C@H]1c1ccccc1,.,-9,.,.,8,.
CCCCCc1ccc(OCCCC[n+]2ccccc2)c(CCCCC)c1,83*,.,45,-2,.,42
Cc1cc(NC(=O)c2ccccc2)c(Cl)cc1N,27,16,6,5,66*,0
CC(=O)N1CCN(C(=O)C2CCCN(C(=O)c3ccc4c(c3)NC(=O)CS4)C2)CC1 (stereo not drawn),.,7,.,.,-14,.
C[C@H]1[C@@H](OC(=O)NCCc2c[nH]c3ccccc23)CC[C@@]23CCCN2C(=O)CCC[C@@H]13,.,-1,.,.,.,.
O=C1Cc2c([nH]c3ccc([N+](=O)[O-])cc23)-c2ccccc2N1,-80,38*,73*,-9,35,7
COc1ccccc1-c1nnc(SCC(=O)Nc2ccc(Cl)cc2Cl)o1,3,12,-9,-19,-9,0
Oc1ccc(CN2CCC(Cc3ccccc3)CC2)c2cccnc12,67*,-3,.,.,10,.
COc1cccc(/C=N/Nc2ncnc3scc(-c4ccccc4)c23)c1O,88*,-6,88*,85*,28,98*
COc1cc(CN2CC(=O)N(c3ccccc3Cl)C2=S)cc(OC)c1OC,62*,12,16,1,18,-10
O=C(CC(Nc1ccc(Cl)cc1Cl)C(=O)O)c1ccccc1 (stereo not drawn),18,20,64*,63*,52,30
O=C(CCn1nnc(-c2cccs2)n1)NCc1ccco1,.,-12,.,.,-13,.
COc1ccc(-c2cc(-c3nc4ccccn4c3NCc3ccccc3)ccc2OC)cc1,90*,101*,64*,15,91*,91*
Cn1nccc1C(=O)N/N=C/c1c(O)ccc2ccccc12,85*,-46,73*,68*,-3,90*
CCOC(=O)[C@]12CCCC=C1N(Cc1ccc(OC)cc1)C(=O)[C@@H]2CC(=O)N1CCN(C(=O)c2ccco2)CC1,.,4,.,.,3,.
